# Test results reported in PubChem BioAssay (NCI).
# Values joined by “and” are separate entries in the source; they are usually repeats but may differ in a detail not shown here. Identical values can stand only once. Compounds without any hit were thinned out: in the full panel of roughly 79,000, 15% have a hit. The source holds several records for some structures; these can differ, active in one and inactive in another. Active and inactive are the calls of the source. Rule as the data show it: active = growth inhibition above about 70%; inactive = the rest.
# Test: NCI Yeast Anticancer Drug Screen. Data for the sgs1 mgt1 strain (AID 161);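 also: 0% = growth of cultures given vehicle only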
# Conditions: S. cerevisiae sgs1 mgt1 strain, at 50.0 µM (retest, dose inferred, filed as 5.0), stronger effect = higher value
# Method in brief: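 This yeast growth screen uses a strain with defined DNA-repair lesions; compound-treated growth is compared with vehicle-treated growth.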
row,Compound,growth inhibition
1,O=C1C(CN2CCCCC2)CCCC1CN1CCCCC1 (stereo unspecified),29% (inactive)
2,NC(=O)c1cc(Br)cc(Br)c1O,90% (active)
3,CN(C)c1ccc(/C=C/c2ccc3ccccc3[n+]2C)cc1,97% (active)
4,C1=C(CN2CCCCC2)COc2ccccc21,61% (inactive)
5,O=C1Nc2ccccc2C1(O)C/C(=N/O)c1ccc2ccccc2c1 (stereo unspecified),51% (inactive)
6,CC(C)(S)C(N)C(=O)O (stereo unspecified),-9% (inactive)
7,COC(=O)[C@@H](NS(=O)(=O)CC12CCC(CC1)C2(C)C)C(C)(C)C,70% (active)
8,CN(CCN1C(=O)c2cccc3cccc(c23)C1=O)CCN1C(=O)c2cccc3cccc(c23)C1=O,97% (active)
9,CN(C)CCCN=c1c2ccccc2n(O)c2cccc([N+](=O)[O-])c12,-1% (inactive)
10,O=C(/C=C/c1ccc(Cl)cc1)NC1C=Nc2ccc([N+](=O)[O-])cc2NC1=O (stereo unspecified),93% (active)
11,O=C(CC(=O)CC(O)(c1ccccc1)c1ccccc1)CC(=O)c1ccccc1,98% (active)
12,O=C(c1ccc(Cl)cc1)C(O)c1ccc(Cl)cc1 (stereo unspecified),79% (active) and 82% (active)
13,COc1ccc2c(c1)C(Cc1ccc(Oc3ccc(CC4c5cc(OC)ccc5CC[N+]4(C)C)cc3)cc1)[N+](C)(C)CC2 (stereo unspecified),91% (active)
14,O=C(NO)c1cccnc1,-3% (inactive)
15,Oc1c(Cl)c(Cl)c(Cl)c2ccccc12,34% (inactive)
16,CSC1SCC2C(=O)N(C)C(C(C)C)C(=O)OCC(NC(=O)c3cnc4ccccc4n3)C(=O)NC(C)C(=O)N(C)C1C(=O)N(C)C(C(C)C)C(=O)OCC(NC(=O)c1cnc3ccccc3n1)C(=O)NC(C)C(=O)N2C (stereo unspecified),98% (active)
17,O=C(O)C1(Cc2ccccc2)Cc2cc3c(cc2C1)CCC3,0% (inactive)
18,CC1=C(C(=O)Nc2c(C)cccc2C)C(c2ccc3c(c2)OCO3)C(C(=O)Nc2c(C)cccc2C)=C(C)N1,4% (inactive)
19,COc1cc2c(c3c1/c(=N/N(C)C)c1ccccc1n3C)C=CC(C)(C)O2,91% (active)

row,Compound,growth inhibition
1,CC(=O)Nc1nc(N)c2ncn(C3OC(C(O)CO)C(O)C3O)c2n1 (stereo unspecified),-1% (inactive)
2,CC(C)(Cc1nocc1C(C)(C)CC#N)c1cc(CC(C)(C)C2(C)OCCO2)no1,1% (inactive)
3,CCOC(=O)c1c[nH]c2c(ccc3cccnc32)c1=O,85% (active) and 56% (inactive)
4,Cc1ncc(C[n+]2cccc(CCO)c2C)c(N)n1,62% (inactive) and 68% (inactive)
5,Clc1ccc2c(c1)[nH]c1c2nc2ccccn21,95% (active)
6,O=C(O)c1ccccc1C(=O)O,7% (inactive)
7,COC1/C=C/OC2(C)Oc3c(C)c(O)c4c(c3C2=O)C(=O)C=C(NC(=O)/C(C)=C\C=C\C(C)C2OC(C)(C)OC(C2C)C(C)C(OC(C)=O)C1C)C4=O (stereo unspecified),73% (active)
8,CCN(CC)CCCn1c2cc(=O)c(=O)cc-2[nH]c2cc(C)ccc21,74% (active)
9,O=[N+]([O-])c1ccc(N/N=C/CC(O)(C(F)(F)F)C(F)(F)F)c([N+](=O)[O-])c1,97% (active)
10,OCc1ccccc1C(c1ccccc1)c1ccccc1,70% (active)
11,COc1ccc2[nH]c3c(C)c4ccncc4c(C)c3c2c1,99% (active)
12,CC(C)CCC[C@@H](C)[C@H]1CC[C@H]2[C@@H]3CC=C4N5CCCN=C5CC[C@]4(C)[C@H]3CC[C@]12C,89% (active)
13,CC(C)CCCC(C)C1CCC2C3CC=C4CC([n+]5cccc6ccccc65)CCC4(C)C3CCC12C (stereo unspecified),50% (inactive)
14,O=C1/C(=C/c2ccc(Cl)cc2)CNC/C1=C\c1ccc(Cl)cc1,88% (active) and 91% (active)
15,CCn1c2ccccc2c2ccc(N=Cc3ccc(N(C)C)cc3)cc21,40% (inactive)
16,O=C1NC(=O)c2cc([N+](=O)[O-])ccc21,8% (inactive)
17,O=c1[nH]c(SCc2c(Cl)c(Cl)c(Cl)c(Cl)c2Cl)nc(=S)[nH]1,95% (active)
18,Cn1c2nc3ccccc3c-2cc2ccccc21,83% (active)
19,O=Cc1cc(Br)ccc1O,73% (active) and 68% (inactive)

# Same assay, conditions: S. cerevisiae sgs1 mgt1 strain, at 50.0 µM, stronger effect = higher value
row,Compound,growth inhibition
1,O=C1C(CN2CCCCC2)CCCC1CN1CCCCC1 (stereo unspecified),10.4% (inactive) and 31.3% (inactive)
2,NC(=O)c1cc(Br)cc(Br)c1O,48.5% (inactive)
3,CN(C)c1ccc(/C=C/c2ccc3ccccc3[n+]2C)cc1,46.2% (inactive)
4,C1=C(CN2CCCCC2)COc2ccccc21,46.5% (inactive)
5,O=C1Nc2ccccc2C1(O)C/C(=N/O)c1ccc2ccccc2c1 (stereo unspecified),49.5% (inactive)
6,CC(C)(S)C(N)C(=O)O (stereo unspecified),-9.7% (inactive) and -11.3% (inactive) and 3% (inactive)
7,COC(=O)[C@@H](NS(=O)(=O)CC12CCC(CC1)C2(C)C)C(C)(C)C,25.7% (inactive)
8,CN(CCN1C(=O)c2cccc3cccc(c23)C1=O)CCN1C(=O)c2cccc3cccc(c23)C1=O,97.2% (active)
9,CN(C)CCCN=c1c2ccccc2n(O)c2cccc([N+](=O)[O-])c12,46.9% (inactive)
10,O=C(/C=C/c1ccc(Cl)cc1)NC1C=Nc2ccc([N+](=O)[O-])cc2NC1=O (stereo unspecified),96.6% (active)
11,O=C(CC(=O)CC(O)(c1ccccc1)c1ccccc1)CC(=O)c1ccccc1,98% (active)
12,O=C(c1ccc(Cl)cc1)C(O)c1ccc(Cl)cc1 (stereo unspecified),55.1% (inactive)
13,COc1ccc2c(c1)C(Cc1ccc(Oc3ccc(CC4c5cc(OC)ccc5CC[N+]4(C)C)cc3)cc1)[N+](C)(C)CC2 (stereo unspecified),99.2% (active)
14,O=C(NO)c1cccnc1,29.1% (inactive)
15,Oc1c(Cl)c(Cl)c(Cl)c2ccccc12,95.9% (active)
16,CSC1SCC2C(=O)N(C)C(C(C)C)C(=O)OCC(NC(=O)c3cnc4ccccc4n3)C(=O)NC(C)C(=O)N(C)C1C(=O)N(C)C(C(C)C)C(=O)OCC(NC(=O)c1cnc3ccccc3n1)C(=O)NC(C)C(=O)N2C (stereo unspecified),98.8% (active) and 93% (active)
17,O=C(O)C1(Cc2ccccc2)Cc2cc3c(cc2C1)CCC3,87.2% (active)
18,CC1=C(C(=O)Nc2c(C)cccc2C)C(c2ccc3c(c2)OCO3)C(C(=O)Nc2c(C)cccc2C)=C(C)N1,85.7% (active)
19,COc1cc2c(c3c1/c(=N/N(C)C)c1ccccc1n3C)C=CC(C)(C)O2,55.5% (inactive)

row,Compound,growth inhibition
1,CC(=O)Nc1nc(N)c2ncn(C3OC(C(O)CO)C(O)C3O)c2n1 (stereo unspecified),3% (inactive) and 1.8% (inactive)
2,CC(C)(Cc1nocc1C(C)(C)CC#N)c1cc(CC(C)(C)C2(C)OCCO2)no1,-7.8% (inactive)
3,CCOC(=O)c1c[nH]c2c(ccc3cccnc32)c1=O,10.8% (inactive) and 52.7% (inactive)
4,Cc1ncc(C[n+]2cccc(CCO)c2C)c(N)n1,87.5% (active) and 64% (inactive)
5,Clc1ccc2c(c1)[nH]c1c2nc2ccccn21,19.4% (inactive) and 85.7% (active)
6,O=C(O)c1ccccc1C(=O)O,4.95% (inactive) and -23.6% (inactive)
7,COC1/C=C/OC2(C)Oc3c(C)c(O)c4c(c3C2=O)C(=O)C=C(NC(=O)/C(C)=C\C=C\C(C)C2OC(C)(C)OC(C2C)C(C)C(OC(C)=O)C1C)C4=O (stereo unspecified),60.8% (inactive)
8,CCN(CC)CCCn1c2cc(=O)c(=O)cc-2[nH]c2cc(C)ccc21,23.6% (inactive)
9,O=[N+]([O-])c1ccc(N/N=C/CC(O)(C(F)(F)F)C(F)(F)F)c([N+](=O)[O-])c1,91.8% (active)
10,OCc1ccccc1C(c1ccccc1)c1ccccc1,73% (active)
11,COc1ccc2[nH]c3c(C)c4ccncc4c(C)c3c2c1,93.2% (active) and 99.4% (active)
12,CC(C)CCC[C@@H](C)[C@H]1CC[C@H]2[C@@H]3CC=C4N5CCCN=C5CC[C@]4(C)[C@H]3CC[C@]12C,98.5% (active)
13,CC(C)CCCC(C)C1CCC2C3CC=C4CC([n+]5cccc6ccccc65)CCC4(C)C3CCC12C (stereo unspecified),94.8% (active)
14,O=C1/C(=C/c2ccc(Cl)cc2)CNC/C1=C\c1ccc(Cl)cc1,87.2% (active) and 86.7% (active)
15,CCn1c2ccccc2c2ccc(N=Cc3ccc(N(C)C)cc3)cc21,61% (inactive)
16,O=C1NC(=O)c2cc([N+](=O)[O-])ccc21,5.35% (inactive) and 17% (inactive)
17,O=c1[nH]c(SCc2c(Cl)c(Cl)c(Cl)c(Cl)c2Cl)nc(=S)[nH]1,92.8% (active)
18,Cn1c2nc3ccccc3c-2cc2ccccc21,70% (inactive) and 68.5% (inactive)
19,O=Cc1cc(Br)ccc1O,95.9% (active) and 96.3% (active)
